Assay results from PubChem BioAssay (Tox21).
Records with an inconclusive call do not appear. Active and inactive are the calls of the source. Unless noted, calls follow the shape of the full dose curve.

What was measured:
[1] = Nuclear factor erythroid 2-related factor 2/antioxidant responsive element (Nrf2/ARE) small molecule agonists: qHTS cell viability counter screen in human keratinocytes (AID 1919968; active = well fitted curve in the direction sought with a large enough effect in the repeat runs; an effect the other way counts as inactive or inconclusive; also: nearly all actives have a fitted effect of over 55% in size; also: potency is read from the fitted curve at half-maximal effect); conditions: KeratinoSens HaCaT ARE cells viability, CellTiter-Fluor, 24 h; series mostly up to 92.4 µM
In short: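 In human HaCaT keratinocytes stably expressing an ARE-driven luciferase, compound exposure lasted 23 h at 37 C under 5% CO2. Viable cells are quantified with a protease-based fluorogenic reagent (CellTiter-Fluor) read 1 h after addition.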

[2] = Nuclear factor erythroid 2-related factor 2/antioxidant responsive element (Nrf2/ARE) small molecule agonists: luciferase reporter gene qHTS assay in human keratinocytes (AID 1919969); conditions: KeratinoSens HaCaT ARE-luciferase, luminescence, 24 h; series mostly up to 92.4 µM; also: nearly all actives have a fitted effect of over 35% in size; also: potency is read from the fitted curve at half-maximal effect
[3] = target: Gonadotropin-releasing hormone receptor (Homo sapiens) (UniProt P30968); assay: Human gonadotropin-releasing hormone receptor (GnRHR) small molecule agonists, calcium flux assay in GnRHR-HEK293 cells (AID 1920063); conditions: calcium flux fluorescence, agonist mode; series mostly up to 57.6 µM; also: nearly all actives have a fitted effect of over 35% in size
In short: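 Intracellular calcium rise is the read-out: engineered human GnRHR HEK293 cells, dye-loaded, are exposed to DMSO-dissolved compounds and fluorescence at Ex/Em 480/540 is tracked for 3 min.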

[4] = target: KiSS-1 receptor (Homo sapiens) (UniProt Q969F8); assay: Human kisspeptin (KISS1R) small molecule agonists, calcium flux assay in KISS1R-HEK293 cells (AID 1920064; active = well fitted curve in the direction sought with a large enough effect in the repeat runs; an effect the other way counts as inactive or inconclusive); conditions: KISS1R-HEK293, calcium flux fluorescence, agonist; series mostly up to 76.8 µM
In short: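 Concentration-response testing used 15 concentrations in triplicate on human KISS1R-expressing HEK293 cells. Calcium-dependent fluorescence (Ex/Em 480/540) was followed kinetically for 3 min after compound transfer.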

[5] = G protein-coupled receptor (GPCR) small molecule agonists, calcium flux assay: HEK293 wild type cell line counter screen (AID 1920065); conditions: HEK293 WT calcium flux, fluorescence, agonist mode; series mostly up to 57.6 µM
In short: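 Fluorescence intensity signals activation. After overnight (18 h) culture and a 1 h calcium dye load at 37 C, compounds are added by pin tool and the plate read at 480/540 nm for 3 min in 1 s steps.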

[6] = p53 small molecule agonists, cell-based qHTS assay with human liver microsomes (AID 1963577); conditions: HCT-116 p53RE-bla with human liver microsomes, ratio, 16 h; series mostly up to 66 µM
In short: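 p53RE-bla reporter cells were pre-incubated 5 h at 37 C, then treated with compounds plus human liver microsomes (0.5 mg/mL final) and NADPH (0.5 mg/mL final) for 16 h at 37 C. Beta-lactamase activity was read by LiveBLAzer fluorescence after 2 h at room temperature.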

[7] = p53 small molecule agonists, cell-based qHTS assay with rat liver microsomes (AID 1963578); conditions: HCT-116 p53RE-bla, beta-lactamase ratio, 16 h; series mostly up to 66 µM
In short: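 p53RE-bla cells were exposed to compounds together with rat liver microsomes (0.5 mg/mL final) and NADPH (0.5 mg/mL final) for 16 h at 37 C, then read by LiveBLAzer beta-lactamase fluorescence after 2 h at room temperature.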

[8] = p53 small molecule agonists, cell-based qHTS assay with human liver microsomes: qHTS cell viability counter screen (AID 1963579); conditions: p53RE-bla HCT-116 viability, ATP luminescence, 16 h, HLM; series mostly up to 66 µM; also: nearly all actives have a fitted effect of over 45% in size
In short: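 p53RE-bla cells (4,000/well) were pre-incubated 5 h at 37 C, then given compounds in DMSO plus human liver microsomes (0.5 mg/mL final) and NADPH (0.5 mg/mL final) for 16 h at 37 C. Viability was read by CellTiter-Glo luminescence.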

[9] = p53 small molecule agonists, cell-based qHTS assay with rat liver microsomes: qHTS cell viability counter screen (AID 1963580); conditions: p53RE-bla HCT-116 + rat microsomes, ATP viability, 16 h; series mostly up to 66 µM; also: nearly all actives have a fitted effect of over 45% in size
In short: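 Cytotoxicity counter screen: intracellular ATP read by CellTiter-Glo luminescence in the p53 reporter wells. HCT-116 p53RE-bla cells were treated for 16 h at 37 C alongside rat liver microsomes and NADPH, each 0.5 mg/mL final.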

[10] = p53 small molecule agonists, cell-based qHTS assay (AID 1963582; active = well fitted activation curve with a large enough effect in the signal ratio in the repeat runs, not every such curve was filed as active; the % refers to the signal ratio); conditions: HCT-116 p53RE-bla reporter, beta-lactamase FRET ratio, 16 h; series mostly up to 66 µM
In short: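 After plating, p53RE-bla cells sat 5 h in the incubator; compounds or DMSO vehicle were pinned in; a 16 h incubation at 37 C followed; FRET substrate was added and, 2 h later at RT, fluorescence was measured.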

[11] = target: 5-hydroxytryptamine receptor 2A (Homo sapiens) (UniProt P28223); assay: 5-hydroxytryptamine receptor 2A (HTR2A) small molecule agonists, cell-based qHTS assay (AID 1963587); conditions: HTR2A-CHO cells, calcium flux fluorescence, agonist mode; series mostly up to 76.8 µM; also: nearly all actives have a fitted effect of over 30% in size; also: potency is read from the fitted curve at half-maximal effect
In short: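 Kinetic calcium-flux fluorescence (2 min, 1 sec intervals) after compound addition in agonist mode. HTR2A-CHO cells were cultured 18 h, then dye-loaded 1 h at 37 C.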

[12] = cAMP Responsive Elements (CRE) small molecule agonists, cell-based qHTS assay (AID 1963590); conditions: CRE-bla HEK293T, beta-lactamase FRET ratio, 3 h; series mostly up to 92.4 µM
In short: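 Compound exposure lasted 3 h at 37 C/5% CO2 in CRE-bla HEK 293T cells grown in assay medium with 10% dialyzed FBS and 25 mM HEPES. Reporter signal came from LiveBLAzer B/G FRET substrate, 2 h, room temperature.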

[13] = cAMP Responsive Elements (CRE) small molecule antagonists, cell-based qHTS assay (AID 1963591; active = well fitted inhibition curve with a large enough effect in the signal ratio in the repeat runs, not every such curve was filed as active; the % refers to the signal ratio; also: potency is read from the fitted curve at half-maximal effect); conditions: CRE-bla HEK293T, beta-lactamase FRET ratio; series mostly up to 92.4 µM
In short: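 Stimulation used NKH477 at a final 0.25 uM for 3 h in compound-treated CRE-bla HEK293T cells, seeded 18 h beforehand. Reporter activity was measured with LiveBLAzer B/G FRET substrate after 2 h at room temperature.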

[14] = target: Beta-2 adrenergic receptor (Homo sapiens) (UniProt P07550); assay: Adrenergic beta2 receptor (ADRB2) small molecule antagonists, cell-based qHTS assay (AID 1963592); conditions: CHO-ADRB2 cells, isoproterenol-stimulated cAMP HTRF ratio, 0.5 h; series mostly up to 92.4 µM; also: nearly all actives have a fitted effect of over 50% in size
In short: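 Assay format: CHO-ADRB2 cells, 18-20hr seeding at 37C/5% CO2, then compound plus 1nM isoproterenol agonist mix for 0.5hr RT. Homogeneous time-resolved fluorescence cAMP detection after 1hr, expressed as 665/615 nm ratio.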

[15] = target: Beta-2 adrenergic receptor (Homo sapiens) (UniProt P07550); assay: Adrenergic beta2 receptor (ADRB2) small molecule agonists, cell-based qHTS assay (AID 1963593); conditions: CHO-ADRB2 cells, cAMP HTRF, 30 min; series mostly up to 42.5 µM;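 also: CHO cells stably overexpressing human ADRB2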
In short: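 CHO cells stably over-expressing ADRB2 were plated overnight at 37C, then dosed with compounds plus a stimulation mix containing 100uM IBMX and 25uM Ro-20-1724 for 0.5hr at room temperature. cAMP was measured by HTRF competition, 1hr.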

[16] = target: D(2) dopamine receptor (Homo sapiens) (UniProt P14416); assay: Dopamine D2 receptor (DRD2) small molecule antagonists, cell-based qHTS assay (AID 1963595; active = well fitted inhibition curve with a large enough effect in the signal ratio in the repeat runs, with a control signal flat; the % refers to the signal ratio; also: potency is read from the fitted curve at half-maximal effect); conditions: HEK293-DRD2 cAMP HTRF antagonist mode; series mostly up to 92.4 µM
In short: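 DRD2-HEK293; 0.1 mM Ro20-1724; cpd 10 min RT; NKH477 200 nM + quinpirole 12 nM, 30 min RT; HTRF cAMP (cAMP-d2/anti-cAMP cryptate), 665/620 nm ratio after 1 h.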

[17] = target: Muscarinic acetylcholine receptor M1 (Homo sapiens) (UniProt P11229); assay: Cholinergic receptor muscarinic 1 (CHRM1) small molecule antagonists, cell-based qHTS assay (AID 1963588); conditions: CHRM1-CHO antagonist mode, calcium flux fluorescence; series mostly up to 61.5 µM; also: nearly all actives have a fitted effect of over 40% in size; also: potency is read from the fitted curve at half-maximal effect
In short: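 Compounds were tested at 15 concentrations in three independent runs. Dye-loaded CHRM1-CHO cells were exposed 5 min at room temperature before stimulation by acetylcholine added at 50nM. Intracellular calcium was read kinetically on FDSS for 3 min.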

[18] = target: Muscarinic acetylcholine receptor M1 (Homo sapiens) (UniProt P11229); assay: Cholinergic receptor muscarinic 1 (CHRM1) small molecule agonists, cell-based qHTS assay (AID 1963589); conditions: CHRM1-CHO cells, agonist mode, calcium flux fluorescence; series mostly up to 76.8 µM; also: nearly all actives have a fitted effect of over 35% in size
In short: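 Fluorescent calcium dye reports M1 activation in stably transfected CHO cells. Compounds, 15 concentrations, added after 1 h dye loading at 37 C; kinetic reading at 1 sec intervals.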

[19] = target: D(2) dopamine receptor (Homo sapiens) (UniProt P14416); assay: Dopamine D2 receptor (DRD2) small molecule agonists, cell-based qHTS assay (AID 1963594); conditions: HEK293-DRD2 cAMP HTRF, agonist mode, 30 min; series mostly up to 92.4 µM; also: nearly all actives have a fitted effect of over 35% in size
In short: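 cAMP accumulation in DRD2-HEK293 cells measured by HTRF after 1 h detection; compounds added 10 min before NKH477 (200nM […]) forskolin-analogue stimulation, 30 min at room temperature, with Ro20-1724 present at 0.1 mM final.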

[20] = target: 5-hydroxytryptamine receptor 2A (Homo sapiens) (UniProt P28223); assay: 5-hydroxytryptamine receptor 2A (HTR2A) small molecule antagonists, cell-based qHTS assay (AID 1963586); conditions: HTR2A-CHO cells, DOI-induced calcium flux, fluorescence; series mostly up to 61.5 µM; also: nearly all actives have a fitted effect of over 45% in size
In short: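 CHO cells stably expressing human HTR2A were plated for 18 h at 37 C, then loaded with calcium dye for 1 h. Compounds were preincubated 5 min at room temperature before DOI (4 nM solution) was added. Kinetic fluorescence was read for 3 min.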

Measured: Potency

Sequence of Gonadotropin-releasing hormone receptor (Homo sapiens) (P30968 whole entry, looked up): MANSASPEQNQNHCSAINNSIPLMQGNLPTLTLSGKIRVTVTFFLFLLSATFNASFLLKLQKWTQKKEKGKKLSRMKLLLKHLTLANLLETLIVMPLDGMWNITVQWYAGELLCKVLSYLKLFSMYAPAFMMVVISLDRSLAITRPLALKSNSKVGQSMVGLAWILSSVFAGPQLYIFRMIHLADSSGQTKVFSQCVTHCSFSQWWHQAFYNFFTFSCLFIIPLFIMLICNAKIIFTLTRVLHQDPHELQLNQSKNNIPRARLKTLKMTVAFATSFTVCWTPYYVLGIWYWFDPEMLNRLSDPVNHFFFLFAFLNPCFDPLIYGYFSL
Sequence of D(2) dopamine receptor (Homo sapiens) (P14416 whole entry, looked up): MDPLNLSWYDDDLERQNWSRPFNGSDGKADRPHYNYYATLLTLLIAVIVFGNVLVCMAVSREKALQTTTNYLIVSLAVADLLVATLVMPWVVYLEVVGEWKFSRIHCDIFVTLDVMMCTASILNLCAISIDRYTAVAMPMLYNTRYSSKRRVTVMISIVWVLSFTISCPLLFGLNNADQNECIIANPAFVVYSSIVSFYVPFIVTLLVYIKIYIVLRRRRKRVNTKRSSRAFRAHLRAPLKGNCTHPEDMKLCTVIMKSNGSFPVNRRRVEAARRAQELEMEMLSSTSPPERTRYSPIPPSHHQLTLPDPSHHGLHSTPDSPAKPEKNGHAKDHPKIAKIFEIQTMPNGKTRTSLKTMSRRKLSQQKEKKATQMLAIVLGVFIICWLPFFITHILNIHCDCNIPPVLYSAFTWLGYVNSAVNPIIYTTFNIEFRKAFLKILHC
Sequence of 5-hydroxytryptamine receptor 2A (Homo sapiens) (P28223 whole entry, looked up): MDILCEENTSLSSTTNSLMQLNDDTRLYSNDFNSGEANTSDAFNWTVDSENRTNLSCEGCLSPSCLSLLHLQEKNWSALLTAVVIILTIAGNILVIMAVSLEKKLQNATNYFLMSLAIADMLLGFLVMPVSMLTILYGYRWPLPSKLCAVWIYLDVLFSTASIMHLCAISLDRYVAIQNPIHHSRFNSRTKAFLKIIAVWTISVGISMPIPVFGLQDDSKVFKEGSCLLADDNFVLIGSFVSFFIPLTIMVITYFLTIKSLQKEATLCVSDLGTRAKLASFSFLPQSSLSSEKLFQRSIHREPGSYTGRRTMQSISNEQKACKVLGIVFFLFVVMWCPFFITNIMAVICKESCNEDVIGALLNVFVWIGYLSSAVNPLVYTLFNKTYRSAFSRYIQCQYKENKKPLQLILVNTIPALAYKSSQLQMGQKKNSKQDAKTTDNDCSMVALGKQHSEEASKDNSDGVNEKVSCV
Sequence of KiSS-1 receptor (Homo sapiens) (Q969F8 whole entry, looked up): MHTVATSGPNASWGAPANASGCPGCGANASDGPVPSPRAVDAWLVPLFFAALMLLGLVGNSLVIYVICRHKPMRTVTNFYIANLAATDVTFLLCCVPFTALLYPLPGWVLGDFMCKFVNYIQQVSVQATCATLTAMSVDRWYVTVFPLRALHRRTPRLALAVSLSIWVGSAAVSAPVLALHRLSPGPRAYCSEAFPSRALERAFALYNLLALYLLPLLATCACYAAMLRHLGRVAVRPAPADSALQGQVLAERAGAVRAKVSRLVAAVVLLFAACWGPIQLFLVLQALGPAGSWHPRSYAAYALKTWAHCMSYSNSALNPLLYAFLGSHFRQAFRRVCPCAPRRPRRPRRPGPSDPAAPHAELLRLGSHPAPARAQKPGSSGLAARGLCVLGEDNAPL
Sequence of Muscarinic acetylcholine receptor M1 (Homo sapiens) (P11229 whole entry, looked up): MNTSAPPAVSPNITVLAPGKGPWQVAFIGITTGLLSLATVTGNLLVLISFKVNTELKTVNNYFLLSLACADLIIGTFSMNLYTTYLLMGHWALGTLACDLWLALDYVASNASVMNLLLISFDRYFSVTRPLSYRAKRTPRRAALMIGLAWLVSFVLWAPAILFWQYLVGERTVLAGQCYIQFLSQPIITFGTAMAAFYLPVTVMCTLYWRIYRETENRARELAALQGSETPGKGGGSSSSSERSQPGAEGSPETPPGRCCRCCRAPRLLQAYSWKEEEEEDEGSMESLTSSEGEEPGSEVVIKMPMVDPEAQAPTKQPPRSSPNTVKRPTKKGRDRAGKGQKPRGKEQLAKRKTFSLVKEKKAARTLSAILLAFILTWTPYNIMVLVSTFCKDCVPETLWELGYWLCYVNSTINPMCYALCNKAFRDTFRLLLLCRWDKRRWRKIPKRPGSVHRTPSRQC
Sequence of Beta-2 adrenergic receptor (Homo sapiens) (P07550 whole entry, looked up): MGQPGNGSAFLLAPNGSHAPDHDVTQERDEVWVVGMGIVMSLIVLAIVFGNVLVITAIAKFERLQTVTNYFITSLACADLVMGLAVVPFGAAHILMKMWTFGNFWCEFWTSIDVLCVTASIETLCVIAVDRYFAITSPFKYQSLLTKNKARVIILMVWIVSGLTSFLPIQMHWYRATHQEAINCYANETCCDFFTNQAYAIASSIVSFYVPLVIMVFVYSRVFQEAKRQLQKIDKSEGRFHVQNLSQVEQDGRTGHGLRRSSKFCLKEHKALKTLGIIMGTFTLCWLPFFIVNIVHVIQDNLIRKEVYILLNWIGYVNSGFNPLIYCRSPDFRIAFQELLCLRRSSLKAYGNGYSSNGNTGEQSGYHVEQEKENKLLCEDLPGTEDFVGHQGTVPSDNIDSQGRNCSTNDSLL

CCN(CC)CCOC(=O)C1(c2ccccc2)CCCC1
not listed: [17] | [18] | [19] | [20]
inactive: all other assays above

CN1CCN(C2=Nc3ccccc3Sc3ccc(Cl)cc32)CC1
active: [17] 1.45 µM | [16] 5.96 µM
not listed: [12] | [13] | [15] | [20]
inactive: all other assays above

O=C(O)c1cc(N=Nc2ccc([N+](=O)[O-])cc2)ccc1O
active: [1] 26.8 µM
not listed: [10] | [12] | [13] | [15]
inactive: all other assays above

O=C1OC(=O)C2CCCCC12 (stereo not drawn)
not listed: [10] | [15]
inactive: all other assays above

CC(COc1ccccc1)NC(C)C(O)c1ccc(O)cc1 (stereo not drawn)
not listed: [15] | [16] | [17] | [19] | [20]
inactive: all other assays above

O=C(c1ccc(F)cc1)C1CCN(CCn2c(=O)[nH]c3ccccc3c2=O)CC1
not listed: [12] | [13] | [20]
inactive: all other assays above

CCCCN1CCCC1C(=O)Nc1c(C)cc(C)cc1C (stereo not drawn)
not listed: [12] | [13] | [15] | [20]
inactive: all other assays above

NC(=O)COCCN1CCN(C(c2ccccc2)c2ccc(Cl)cc2)CC1 (stereo not drawn)
not listed: [10] | [14] | [15] | [19]
inactive: all other assays above

COc1ccc(CN2CCN(C(c3ccc(F)cc3)c3ccc(F)cc3)CC2)c(OC)c1OC
active: [1] 21.1 µM | [17] 2.59 µM
not listed: [11] | [12] | [13] | [16] | [18] | [20]
inactive: all other assays above

COc1cc(C(=O)NS(=O)(=O)c2ccccc2C)ccc1Cc1cn(C)c2ccc(NC(=O)OC3CCCC3)cc12
not listed: [11] | [12] | [13] | [17] | [18] | [20]
inactive: all other assays above

N[C@@H](Cc1cc(I)c(O)c(I)c1)C(=O)O
not listed: [11] | [15] | [19] | [20]
inactive: all other assays above

CCN(CC)CCc1nc(-c2ccccc2)no1
not listed: [11] | [13] | [15] | [20]
inactive: all other assays above

CCCCN(CCCC)CCCOC(=O)c1ccc(N)cc1
active: [11] 3.38 µM
not listed: [12] | [14] | [15] | [17] | [18] | [20]
inactive: all other assays above

CN1C(=O)N(c2ccccc2Br)Cc2cnc(Nc3ccc4c(c3)OCC(CO)O4)nc21 (stereo not drawn)
active: [1] 54.5 µM | [13] 57 µM
not listed: [10] | [12] | [14] | [15] | [16]
inactive: all other assays above

COc1ccc(C(=O)c2ccc(OC)cc2O)c(O)c1
active: [2] 69.1 µM
not listed: [10] | [12] | [15]
inactive: all other assays above

Cc1cc(S(=O)(=O)O)ccc1N=Nc1c(O)ccc2ccccc12
active: [1] 43.3 µM
not listed: [10] | [14] | [15]
inactive: all other assays above
